Compound activity deposited in PubChem by National Center for Advancing Translational Sciences (NCATS).
PINK1 expr mod – PINK1 expression modulation | PINK1 immunofluorescence, high-content cytometry, 24 h | Potency, µM (titrated, usually from 76.6 µM), inactives show at the highest dose activation (PINK1 increase), usual class: activators | actives 0.2% (n = 410,000) | AID 624263; active = well fitted activation curve with a large enough effect; inconclusive = small, poorly fitted or top-dose-only effect; cell line not stated here; note: % of control where 0% means no effect; nearly all actives have a fitted effect of over 65% in size
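PINK1 protein, normally rapidly degraded, was detected by immunofluorescence after 24 hour compound treatment of a stable cell line. Titration data (5 concentrations) came from laser-scanning cytometry, with CCCP-treated wells as controls.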
TSG101-PTAP inh – blocks PTAP/TSG101 interaction to inhibit HIV-1 budding. 340,000 tested, under 10 active. AID 493005. Potency, µM (series often up to 115 µM), without a hit: at the highest dose activity change, negative = inhibition, most hits filed as inhibitors. Q99816. Fluorescence polarization, FITC-PTAP peptide / Tsg101 binding; active = well fitted inhibition curve with a large enough effect in the main read-out, with a control signal flat, not every such curve was filed as active; inconclusive = small, poorly fitted or top-dose-only effect, or effect the other way, or a change in a side signal; inactive = no such curve, though single readings can be large or run the other way; note: % of control where 0% means no effect
Target sequence (Q99816 whole entry, looked up): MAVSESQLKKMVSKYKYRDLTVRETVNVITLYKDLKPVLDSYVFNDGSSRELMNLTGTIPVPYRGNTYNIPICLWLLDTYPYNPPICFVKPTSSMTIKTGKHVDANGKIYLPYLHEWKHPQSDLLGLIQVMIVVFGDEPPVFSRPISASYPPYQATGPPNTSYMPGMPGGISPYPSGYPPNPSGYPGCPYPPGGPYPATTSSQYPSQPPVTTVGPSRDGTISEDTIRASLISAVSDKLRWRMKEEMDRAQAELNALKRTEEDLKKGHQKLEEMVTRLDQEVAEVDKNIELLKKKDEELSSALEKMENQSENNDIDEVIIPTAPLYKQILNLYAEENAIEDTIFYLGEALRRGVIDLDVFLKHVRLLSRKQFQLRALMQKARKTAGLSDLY
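Steps: Tsg101 binding domain dispensed (10 uM final), compounds pinned in DMSO, FITC-labeled PTAP-motif peptide added (50 nM final); after 20 min binding at room temperature, polarization measured.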
MCF10A rereplic – induces DNA re-replication in MCF 10a normal breast cells | MCF 10A DNA re-replication, Hoechst nuclear intensity, 48 h | Potency, µM (doses to about 46.1 µM), inactives show at the highest dose activity, positive = re-replication, hits mostly activators | actives 2.9% (n = 350,000); note: % of control where 0% means no effect; nearly all actives have a fitted effect of over 50% in size
KB-V1 MDR tox – kills drug-selected multidrug resistant KB-V1 cells; AID 1347076; actives 3.4% (n = 400,000); Potency, µM (series often up to 46.1 µM), most hits filed as cytotoxic; KB-V1 MDR cells viability, CellTiter-Glo, 72 h; note: % is set by controls: 0 for no effect and ±100 for the full control effect; nearly all actives have a fitted effect of over 60% in size
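Drug-selected KB-V1 cells, grown in DMEM lacking phenol red with 10% FBS, receive compound titrations; after three days at 37 degrees C, surviving cell ATP is quantified by CellTiter-Glo luminescence and responses normalized and curve-fitted.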
SW480 rerep – inducers of DNA re-replication in SW480 colon cancer cells | Potency, µM (highest dose often 46.1 µM), for the others: at the top dose re-replication activation, hits mostly activators | SW480 DNA re-replication, Hoechst DNA content imaging, 48 h | actives 1.8% (n = 340,000); note: % of control where 0% means no effect; nearly all actives have a fitted effect of over 55% in size
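Readout is total intensity of Hoechst-stained nuclei, excited at 405 nm and collected at 500-530 nm. Compound treatment lasted 48 hr at 37 C in 5% CO2 before staining.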
KB-3-1 tox – KB-3-1 parental cell cytotoxicity. KB-3-1 viability, CellTiter-Glo ATP luminescence, 72 h. Potency, µM (series often up to 46.1 µM), usual class: cytotoxic. actives 1.4% (n = 400,000); note: % is set by controls: 0 for no effect and ±100 for the full control effect; nearly all actives have a fitted effect of over 60% in size
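Multi-concentration cytotoxicity screen in KB-3-1 cells grown in DMEM lacking phenol red with 10% FBS. After 72 h at 37 °C with compound, ATP-dependent luminescence was recorded.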
Numbers without * were called inactive; i = inactive; ? = inconclusive; / = no result given; [ ] = dose if it differs, or a comment. Only some compounds are listed: those with a hit (about 6.8% of all), similar ones and a draw of the others. Unless noted, calls come from the whole dose curve; as a rule, active = well fitted curve in the direction sought with a large enough effect; inconclusive = small, poorly fitted or top-dose-only effect, or another doubt; inactive = no such curve, though single readings can be large; an effect the other way counts as inactive or inconclusive. Potency is the fitted concentration of half-maximal effect.

SMILES	PINK1 expr mod	TSG101-PTAP inh	MCF10A rereplic	KB-V1 MDR tox	SW480 rerep	KB-3-1 tox
O=C(Nc1nc2cc3c(cc2s1)OCCO3)c1cccc(N2C(=O)CCC2=O)c1	1%	0%	?	?	3%	i
CC(C)Cc1nc2oc3c(=O)[nH]cnc3c2c2c1CCC2	-1%	-11%	-1%	i	-2%	i
CCOC(=O)C1=C(CC)OC(N)=C(C#N)C1c1ccsc1 (stereo not drawn)	5%	0%	4%	i	0.26µM*	i
CCOC(=O)C(C(=O)OCC)C(Nc1ccccc1)c1ccccc1 (stereo not drawn)	3%	-4%	21µM*	i	1%	i
COCCn1c(-c2ccc(-c3ccc([N+](=O)[O-])cc3Br)o2)nc2c1c(=O)[nH]c(=O)n2CC(C)C	0%	-1%	18µM*	7.3µM*	26%	i
CC1CN(S(=O)(=O)c2cccc(C(=O)OCCOc3ccccc3)c2)CC(C)O1 (stereo not drawn)	0%	2%	-2%	12µM*	-6%	i
COc1ccc(-c2cc(NC=O)c3ncc(-c4ccc(OC)c(OC)c4)n3c2)cc1OC	9%	/	/	?	/	?
Cc1ccc(Cl)cc1N(C)C(=O)c1cc2c(Cl)nc3ccccc3c2s1	1%	/	/	i	/	i
O=C1NC(=Nc2ccc(O)cc2)S/C1=C/c1ccco1	-1%	-4%	4.6µM*	8.2µM*	2.9µM*	?
COc1ccc(CCn2c3c(c(=O)[nH]c2=S)CN(C)CN3)cc1OC	0%	/	/	/	/	/
COc1ccc2c(c1)c1c(c(=O)n(-c3ccc(OC)c(OC)c3)c(=O)n1Cc1ccccc1C)n2C	0%	/	/	/	/	/
NC1=C(Br)C(=O)c2ncccc2C1=O	-5%	1%	0.52µM*	3.7µM*	8.2µM*	2.6µM*
CS(=O)(=O)N(CC(=O)NCCSCc1c(F)cccc1Cl)c1ccc2c(c1)OCO2	0%	-1%	-1%	?	-4%	i
Fc1ccc(Nc2ccnc(Nc3ccc(F)cc3)n2)cc1	2%	2%	?	15µM*	2%	i
CCN(Cc1nc2cc(Cl)ccc2c(=O)[nH]1)C(=O)c1nn(C)c(=O)c2ccccc12	3%	2%	-2%	18µM*	-3%	i
O=C(Cn1nc(-c2ccccc2F)ccc1=O)Nc1ccc(S(=O)(=O)N2CCCCCC2)cc1	-3%	0%	22%	13µM*	15µM*	i
CCN(CCO)CCCC(C)Nc1ccnc2cc(Cl)ccc12 (stereo not drawn)	/	/	-3%	/	-1%	/
CCOC(=O)N(C)c1c(CC)nc2c(OCc3ccccc3C)cccn12	2%	/	/	16µM*	/	?
COc1ccc(NS(=O)(=O)c2cc(NC(=O)c3ccco3)ccc2N2CCCCC2)cc1	3%	-2%	?	i	?	21µM*
COc1ccc(-c2nc(CSCC(=O)N3CCc4ccccc43)c(C)o2)cc1OC	-1%	-4%	2%	i	-1%	i
Cc1ccc(NC(=O)CCC(=O)NNC(=O)COc2ccc([N+](=O)[O-])cc2)c(C)c1	5%	2%	1.6µM*	i	2%	i
CCOc1ccc(OCC)c(NC(=O)c2nnn(CC(=O)Nc3ccc(C)cc3C)c2N)c1	1%	/	/	i	/	i
CCN(c1ccc(OC)cc1)S(=O)(=O)c1cc(-c2cc(C)no2)ccc1C(C)C	2%	-2%	10µM*	?	1%	?
O=C(Nc1ccccc1OCc1ccccc1)c1ccccc1Br	1%	-15%	0.58µM*	?	?	i
CC(/C=C/c1ccco1)=N\NC(=O)c1cccc(Cl)c1	0%	-3%	1%	?	?	i
SMILES	PINK1 expr mod	TSG101-PTAP inh	MCF10A rereplic	KB-V1 MDR tox	SW480 rerep	KB-3-1 tox
Cc1cc(C)c2c(c1)/C(=C/C(=O)c1ccc(Br)s1)C(=O)N2	-1%[38.3 µM]	-10%	?	23µM*	20%	18µM*
COc1ccc(OCC(=O)N/N=C/c2ccc(O[C@@H]3O[C@H](CO)[C@@H](O)[C@H](O)[C@H]3O)cc2)cc1	-1%	-2%	5%	i	0%	3.7µM*
CN(CC(=O)Nc1ccc(Cl)c(C(F)(F)F)c1)CC(=O)NC1CCCCC1	12%	-7%	?	i	?	i
COC(=O)/C(=C\c1cc(OC)c(OC)c(OC)c1)c1nc2ccccc2[nH]1	-1%	-5%	21µM*	?	?	15µM*
Cc1ccc(S(=O)(=O)NCCC(=O)NCC(c2ccc(F)cc2)N2CCOCC2)cc1 (stereo not drawn)	1%	-2%	-4%	i	-11%	i
CC(C)(C)c1ccc(C(=O)NC(=S)NNC(=O)c2cccs2)cc1	4%	0%	?	?	69%	2.6µM*
Cc1cc(Br)cn2c(Cc3cccc(F)c3)c(-c3ccc(F)cc3)nc12	3%	/	/	i	/	16µM*
O=S(=O)(NCC(c1ccco1)S(=O)(=O)c1ccccc1)c1cc(F)ccc1F (stereo not drawn)	-1%	/	/	/	/	/
Cc1cc(C(=O)Nc2c(C)nn(Cc3ccc(Cl)cc3)c2C)no1	0%	1%	0%	i	-23%	i
COc1cccc(Cc2nc3ccccc3nc2SCC(=O)NCCc2ccccc2)c1	0%	/	/	i	/	i
Cc1[nH]c(-c2ccc(F)cc2)cc1C(=O)N1CCN(c2ccc(Cl)cc2)CC1	?	0%	5.8µM*	i	-2%	i
O=C(C[n+]1cccc2cccc(O)c21)c1ccccc1	/	/	/	i	/	i
COc1ccc(CNC(=O)Cn2ccc3cc(S(=O)(=O)N4CCCCC4)ccc32)cc1OC	2%	/	/	i	/	i
C[C@H](O)[C@@H]1CN2CCc3c([nH]c4ccc(-c5ccc6c(c5)OCO6)cc34)[C@@H]2C[C@@H]1N(C)C(=O)Nc1ccc(F)cc1	0%	/	/	?	/	5.8µM*
COc1ccc(Oc2ncc3ncc(=O)n(Cc4cccc(OC)c4)c3n2)cc1	11%	/	/	/	/	/
